The values below come from PubChem BioAssay (EPA / NIEHS).

Values joined by “and” are separate entries in the source; they are usually repeats but may differ in a detail not shown here. Equal entries are not always repeated. Records with an inconclusive call do not appear. Some structures have more than one record in an assay (separate samples or runs), and their calls can disagree. Active and inactive are the calls of the source. How the source made its calls, unless noted: active means hit-call score of the fitted dose curve at least 0.9, where 1 is the maximum; inactive means score below 0.9.

Read-out in assay [1]: Interleukin-8 (IL8), CXCL8 (gene 3576)
The assay can be described thus: BSK_3C_IL8: BioMAP Diversity Plus: 3C Assay for Interleukin-8 (IL8) Biomarker Activity (AID 2283020). The conditions noted are these: primary human endothelial cells (HUVEC); actives raise or lower the signal. The method in brief:
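Primary human umbilical vein endothelial cells (3C system) were exposed to test chemical for 24 h, then IL-8 was quantified by ELISA. Responses were fitted bidirectionally against DMSO vehicle as baseline.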

Read-out in assay [2]: Monokine induced gamma interferon (MIG), CXCL9 (gene 4283)
The assay can be described thus: BSK_3C_MIG: BioMAP Diversity Plus: 3C Assay for Monokine induced gamma interferon (MIG) Biomarker Activity (AID 2283021). The conditions noted are these: primary human endothelial cells (HUVEC); actives raise or lower the signal. The method in brief: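 Primary human umbilical vein endothelial cells in the 3C system were exposed to chemical for 24 h, after which MIG was quantified by ELISA. Activity was fitted bidirectionally against DMSO as negative control and baseline.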

Assay [3] can be described thus: BSK_3C_SRB: Viability Assessment in the BioMAP Diversity Plus: 3C Assay (AID 2283023).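 Further: fitted both ways against DMSO so a hit may be signal rise or drop.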 The conditions noted are these: primary human endothelial cells (HUVEC). A digest of the protocol:
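Primary human umbilical vein endothelial cells in the 3C system were read 24 h after compound dosing. Total protein was stained with 0.1% sulforhodamine B after 10% TCA fixation and read at 560 nm, with bidirectional fitting against DMSO as baseline.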

Read-out in assay [4]: Matrix Metallopeptidase 1 (MMP1), MMP1 (gene 4312)
Kind of assay: BSK_BE3C_MMP1: BioMAP Diversity Plus: BE3C Assay for Matrix Metallopeptidase 1 (MMP1) Biomarker Activity (AID 2283024). The conditions noted are these: primary human bronchial epithelial cells; actives raise or lower the signal. A digest of the protocol:
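Primary human bronchial epithelial cells were dosed with test chemicals, and MMP1 levels were measured by ELISA 24 h later. Data were fitted bidirectionally against DMSO as the negative control and activity baseline.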

Read-out in assay [5]: Pselectin, SELP (gene 6403)
The assay can be described thus: BSK_4H_Pselectin: BioMAP Diversity Plus: 4H Assay for Pselectin Biomarker Activity (AID 2283026). The conditions noted are these: primary human endothelial cells (HUVEC); actives raise or lower the signal. A digest of the protocol: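 Primary human umbilical vein endothelial cells were exposed to test chemical for 24 h, then cell-surface P-selectin was quantified by ELISA. Activity was fitted bidirectionally against DMSO as negative control and baseline.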

Assay [6] is described as follows: BSK_4H_SRB: Viability Assessment in the BioMAP Diversity Plus: 4H Assay (AID 2283027).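 Further: cells exposed to compound for 24 h before staining.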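 On AC50: curves fitted both ways versus DMSO so AC50 may be loss or gain.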 The conditions noted are these: primary human endothelial cells (HUVEC). A digest of the protocol: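 Absorbance at 560 nm of SRB-stained total protein served as the viability read-out in confluent primary human umbilical vein endothelium 24 h after chemical treatment. Curves were fitted bidirectionally against DMSO as negative control.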

Assay [7] in a line: BSK_BE3C_SRB: Viability Assessment in the BioMAP Diversity Plus: BE3C Assay (AID 2283028).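 On AC50: fitted both ways so AC50 may mark signal gain or loss versus DMSO.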 The conditions noted are these: primary human bronchial epithelial cells. A digest of the protocol: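 Human primary bronchial epithelial cells were exposed to test chemicals for 24 h. Total protein in parallel cultures was then measured by staining with 0.1% sulforhodamine B after 10% TCA fixation, with absorbance read at 560 nm. Activity was fitted bidirectionally against DMSO.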

Read-out in assay [8]: Thrombomodulin, THBD (gene 7056)
Kind of assay: BSK_3C_Thrombomodulin: BioMAP Diversity Plus: 3C Assay for Thrombomodulin Biomarker Activity (AID 2283029). The conditions noted are these: primary human endothelial cells (HUVEC); actives raise or lower the signal. The method in brief: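 Primary human umbilical vein endothelial cells (3C system) were exposed to chemical for 24 h, then thrombomodulin levels were measured by ELISA. Activity was fitted bidirectionally against the DMSO negative control as baseline.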

Read-out in assay [9]: Urokinase-type plasminogen activator receptor (uPAR), PLAUR (gene 5329)
The assay can be described thus: BSK_4H_uPAR: BioMAP Diversity Plus: 4H Assay for Urokinase-type plasminogen activator receptor (uPAR) Biomarker Activity (AID 2283030). The conditions noted are these: primary human endothelial cells (HUVEC); actives raise or lower the signal. A digest of the protocol:
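Primary human umbilical vein endothelial cells were exposed to chemical for 24 h before cell-surface uPAR was quantified by ELISA. Activity was fitted bidirectionally against the DMSO negative control baseline.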

Read-out in assay [10]: Vascular endothelial growth factor receptor 2 (Homo sapiens) (UniProt P35968)
Kind of assay: BSK_4H_VEGFRII: BioMAP Diversity Plus: 4H Assay for Vascular endothelial growth factor receptor 2 (VEGFR2) Biomarker Activity (AID 2283031). The conditions noted are these: primary human endothelial cells (HUVEC); actives raise or lower the signal. The method in brief: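 Primary human umbilical vein endothelial cells in the BioMAP 4H system were dosed with test chemical, and 24 h later VEGFRII was measured by ELISA. Activity was fitted bidirectionally against DMSO as negative control and baseline.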

Read-out in assay [11]: Human Leukocyte Antigen - DR isotype (HLADR), HLA-DRA (gene 3122)
Kind of assay: BSK_BE3C_HLADR: BioMAP Diversity Plus: BE3C Assay for Human Leukocyte Antigen - DR isotype (HLADR) Biomarker Activity (AID 2283032). The conditions noted are these: primary human bronchial epithelial cells; actives raise or lower the signal. The method in brief:
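Human primary bronchial epithelial cells in the BE3C system were exposed to chemicals for 24 h, after which HLA-DR levels were quantified by ELISA. Activity was fitted bidirectionally, gain or loss of signal, against DMSO as negative control and baseline.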

Read-out in assay [12]: Vascular cell adhesion molecule 1 (VCAM1), VCAM1 (gene 7412)
The assay can be described thus: BSK_4H_VCAM1: BioMAP Diversity Plus: 4H Assay for Vascular cell adhesion molecule 1 (VCAM1) Biomarker Activity (AID 2283033).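 Further: cell-surface VCAM-1 protein measured by ELISA.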 The conditions noted are these: primary human endothelial cells (HUVEC); actives raise or lower the signal. A digest of the protocol: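 Primary human umbilical vein endothelial cells were exposed to chemicals for 24 h, after which VCAM-1 was quantified by ELISA. Responses were fitted bidirectionally against DMSO as negative control and activity baseline.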

Read-out in assay [13]: Interferon-gamma inducible Protein 10 (IP10), CXCL10 (gene 3627)
The assay can be described thus: BSK_BE3C_IP10: BioMAP Diversity Plus: BE3C Assay for Interferon-gamma inducible Protein 10 (IP10) Biomarker Activity (AID 2283034). The conditions noted are these: primary human bronchial epithelial cells; actives raise or lower the signal. A digest of the protocol: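 Human primary bronchial epithelial cells were exposed to chemicals for 24 hours, after which IP-10 levels were measured by ELISA. Data were fitted bidirectionally against DMSO, which served as the negative control and activity baseline.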

Read-out in assay [14]: Monokine induced gamma interferon (MIG), CXCL9 (gene 4283)
Kind of assay: BSK_BE3C_MIG: BioMAP Diversity Plus: BE3C Assay for Monokine induced gamma interferon (MIG) Biomarker Activity (AID 2283035).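 On outcome: MIG protein measured by ELISA in BE3C cultures after 24 h of dosing.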 The conditions noted are these: primary human bronchial epithelial cells; actives raise or lower the signal. The method in brief:
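MIG level was determined by ELISA after 24 h chemical treatment of primary human bronchial epithelial cells. Values were fitted bidirectionally with DMSO as the negative control and activity baseline.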

Read-out in assay [15]: Plasminogen activator inhibitor-1 (PAI1), SERPINE1 (gene 5054)
Kind of assay: BSK_BE3C_PAI1: BioMAP Diversity Plus: BE3C Assay for Plasminogen activator inhibitor-1 (PAI1) Biomarker Activity (AID 2283037). The conditions noted are these: primary human bronchial epithelial cells; actives raise or lower the signal. A digest of the protocol: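 Human primary bronchial epithelial cells were exposed to chemical for 24 h, then PAI-1 was quantified by ELISA. Activity was fitted bidirectionally relative to the DMSO negative control baseline.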

Read-out in assay [16]: urokinase plasminogen activator (uPA), PLAU (gene 5328)
Kind of assay: BSK_BE3C_uPA: BioMAP Diversity Plus: BE3C Assay for urokinase plasminogen activator (uPA) Biomarker Activity (AID 2283038).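 On outcome: uPA protein level quantified by ELISA in cell cultures; uPA read one day after compound addition.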 The conditions noted are these: primary human bronchial epithelial cells; actives raise or lower the signal. A digest of the protocol: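 Human primary bronchial epithelial cells were exposed to chemical for 24 h, then uPA levels were measured by ELISA. Responses were fitted bidirectionally against DMSO as negative control and baseline. Parallel SRB staining of total protein gauged overt cytotoxicity.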

Read-out in assay [17]: Urokinase-type plasminogen activator receptor (uPAR), PLAUR (gene 5329)
The assay can be described thus: BSK_BE3C_uPAR: BioMAP Diversity Plus: BE3C Assay for Urokinase-type plasminogen activator receptor (uPAR) Biomarker Activity (AID 2283039).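 On outcome: cells exposed to compound for one day before measurement.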 The conditions noted are these: primary human bronchial epithelial cells; actives raise or lower the signal. The method in brief:
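Primary human bronchial epithelial cells were dosed with chemical and harvested 24 h later; uPAR was quantified by ELISA. Activity was fitted bidirectionally against DMSO as negative control and baseline.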

Assay [18] concerns the target human Vitamin D Receptor (VDR), VDR (gene 7421) (UniProt P11473). Kind of assay: ATG_VDR_TRANS: Attagene TRANS-FACTORIAL HepG2 Assay for human Vitamin D Receptor (VDR) (AID 2283022; active means hit-call score of the fitted dose curve at least 0.9, where 1 is the maximum). A digest of the protocol:
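HepG2 cells were transiently transfected with multiple GAL4-UAS reporter units, so signal reflects exogenous chimeric receptor-Gal4 activity. After 24 h compound exposure, reporter mRNA was measured by RT-PCR, fluorescent labelling and capillary electrophoresis, fitted for gain of signal versus DMSO.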

Chain of human Vitamin D Receptor (VDR), VDR (gene 7421) (P11473 whole entry, looked up, the tested form may be a part): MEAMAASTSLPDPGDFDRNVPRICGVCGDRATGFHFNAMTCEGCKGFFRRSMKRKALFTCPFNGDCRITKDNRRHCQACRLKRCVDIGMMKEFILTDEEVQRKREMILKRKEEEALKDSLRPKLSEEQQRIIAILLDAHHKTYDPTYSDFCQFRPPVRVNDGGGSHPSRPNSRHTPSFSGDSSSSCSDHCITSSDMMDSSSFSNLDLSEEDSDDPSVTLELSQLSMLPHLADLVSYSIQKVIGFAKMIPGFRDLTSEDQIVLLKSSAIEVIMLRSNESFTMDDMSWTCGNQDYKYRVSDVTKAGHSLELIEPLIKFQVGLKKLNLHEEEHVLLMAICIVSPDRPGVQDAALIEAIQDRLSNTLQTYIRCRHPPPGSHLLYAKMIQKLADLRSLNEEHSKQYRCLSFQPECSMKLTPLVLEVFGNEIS

On to `O=S(=O)(Cl)C(F)(F)C(F)(F)C(F)(F)C(F)(F)C(F)(F)C(F)(F)C(F)(F)C(F)(F)F`, for which the AC50 in [1] was 30 µM (active) and 35.3 µM (active); in assay [3], 49.3 µM (active) and 55.6 µM (active); in assay [4], 7.12 µM (active) and 7.23 µM (active); in assay [6], 45.9 µM (active); in assay [7], 43.9 µM (active) and 30.7 µM (active); in assay [8] it was 30 µM (active) and 44.8 µM (active). In addition, the half-maximal activity concentration (AC50) was 12.1 µM (active) in assay [9]; 44.8 µM (active) and 46.8 µM (active) in [11]; 40.2 µM (active) and 37 µM (active) in assay [13]; 55.8 µM (active) and 53.6 µM (active) in [14]; 45.8 µM (active) and 47.4 µM (active) in assay [15]; 55.2 µM (active) in [16]. In addition, the AC50 in assay [17] is 51.7 µM (active) and 51.6 µM (active). The outcome in assay [2], in assay [5], in assay [6], in [9], in assay [10] and in [12] was inactive. Besides, in assay [16], the outcome was inactive.

With `CC(C)(C)C(=O)C1C(=O)c2ccccc2C1=O`, the molecule was classed as inactive in assay [18].

On to `NC(=O)C(F)(F)C(F)(F)C(F)(F)C(F)F`, for which the outcome in assay [1], in assay [2], in [3], in assay [4], in [5] and in [6] was inactive. Also, the outcome in [7], in assay [8], in assay [9], in [10], in [11] and in assay [12] was inactive. The result in assay [13], in assay [14], in assay [15], in assay [16] and in assay [17] was inactive.

In the case of `CCCCC(CC)COC(=O)c1ccc(N(C)C)cc1` (centres undefined), in assay [18], the outcome was inactive.

For `O=C1C=CC(=O)N1c1ccccc1`, in assay [18], the call was inactive.

In the case of `CC(C)(C)c1cc(Cc2cc(C(C)(C)C)c(O)c(C(C)(C)C)c2)cc(C(C)(C)C)c1O`, the result in assay [18] was inactive.

Consider `C=C(C)C(=O)OCC(F)(F)C(F)(F)C(F)(F)C(F)F`, for which the outcome in assay [1], in assay [2], in assay [3], in assay [4], in assay [5] and in assay [6] was inactive. Further, the outcome in assay [7], in [8], in assay [9], in [10], in assay [11] and in [12] was inactive. Moreover, the outcome in [13], in [14], in assay [15], in assay [16] and in assay [17] was inactive. In [8], the concentration at half-maximal activity (AC50) was 21.8 µM (active).

Usually AC50 stands for the midpoint of the concentration-response curve, whichever way the signal moves.
